ChEMBL document CHEMBL3988442, “University of Dundee, Small-Polar-MMV Screening Library” (2021)
For some assays here: Potency and affinity values are given separately.

Legend:
Set-up in all cases: scale not given: direction of the effect not stated beside the values
[1] = biological target: Protein translocase subunit SecA (Escherichia coli (strain K12)) (UniProt P10408); test: Assay to Identify E. coli SecA ATPase Inhibitors; format: functional; settings: 30 µM
[2] = biological target: T1, Ubiquitin-activating enzyme e1, putative (Leishmania donovani (strain BPK282A1)) (UniProt E9BSI1); test: Leishmania donovani Ubiquitin Activating Enzyme (LdE1); format: functional; settings: 30 µM
T1 sequence (whole entry): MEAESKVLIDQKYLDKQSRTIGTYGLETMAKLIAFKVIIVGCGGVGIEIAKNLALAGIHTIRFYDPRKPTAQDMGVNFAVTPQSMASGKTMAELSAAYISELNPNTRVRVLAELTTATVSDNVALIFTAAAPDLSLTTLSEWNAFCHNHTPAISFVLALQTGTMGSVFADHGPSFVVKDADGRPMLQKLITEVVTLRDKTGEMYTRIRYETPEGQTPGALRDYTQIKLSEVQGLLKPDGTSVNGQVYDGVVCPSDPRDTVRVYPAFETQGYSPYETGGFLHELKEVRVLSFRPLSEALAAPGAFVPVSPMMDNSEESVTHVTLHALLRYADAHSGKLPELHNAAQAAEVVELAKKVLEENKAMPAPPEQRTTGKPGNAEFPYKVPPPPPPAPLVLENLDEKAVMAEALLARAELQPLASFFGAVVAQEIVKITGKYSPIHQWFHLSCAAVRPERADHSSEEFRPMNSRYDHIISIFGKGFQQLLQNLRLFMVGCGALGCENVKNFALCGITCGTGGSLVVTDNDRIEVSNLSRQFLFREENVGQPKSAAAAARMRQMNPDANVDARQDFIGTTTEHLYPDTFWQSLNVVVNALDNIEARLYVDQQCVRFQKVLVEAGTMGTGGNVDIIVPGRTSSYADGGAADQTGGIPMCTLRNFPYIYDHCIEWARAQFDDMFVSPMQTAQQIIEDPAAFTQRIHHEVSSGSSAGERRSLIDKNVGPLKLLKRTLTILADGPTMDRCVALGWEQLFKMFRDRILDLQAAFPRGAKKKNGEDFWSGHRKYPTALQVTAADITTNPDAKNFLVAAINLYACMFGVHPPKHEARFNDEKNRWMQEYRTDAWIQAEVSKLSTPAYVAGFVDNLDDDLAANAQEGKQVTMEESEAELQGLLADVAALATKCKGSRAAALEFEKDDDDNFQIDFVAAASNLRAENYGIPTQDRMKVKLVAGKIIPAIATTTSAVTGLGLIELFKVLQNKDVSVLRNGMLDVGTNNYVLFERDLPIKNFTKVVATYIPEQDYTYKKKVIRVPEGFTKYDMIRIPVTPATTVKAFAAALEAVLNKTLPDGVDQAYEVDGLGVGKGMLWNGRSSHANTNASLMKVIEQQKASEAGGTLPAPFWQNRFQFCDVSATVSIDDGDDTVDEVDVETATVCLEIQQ

[3] = biological target: AMP-activated protein kinase, AMPK (Homo sapiens) (UniProt P54646+O43741+P54619+Q9UGJ0+Q9Y478+Q13131+Q9UGI9); test: AMP-dependent Kinase enzyme assay. An in vitro enzyme assay that detects ADP turnover that is directly proportional to AMPK activity. This uses naive AMPK that is activated during the assay with MK-8722; format: functional; settings: 30 µM
[4] = biological target: Sialic acid-binding Ig-like lectin 9 (Homo sapiens) (UniProt Q9Y336); test: Hs-Siglec9 ALPHAscreen SOP 20170721; settings: 10 µM
Chain of Sialic acid-binding Ig-like lectin 9 (Homo sapiens) (Q9Y336 whole entry): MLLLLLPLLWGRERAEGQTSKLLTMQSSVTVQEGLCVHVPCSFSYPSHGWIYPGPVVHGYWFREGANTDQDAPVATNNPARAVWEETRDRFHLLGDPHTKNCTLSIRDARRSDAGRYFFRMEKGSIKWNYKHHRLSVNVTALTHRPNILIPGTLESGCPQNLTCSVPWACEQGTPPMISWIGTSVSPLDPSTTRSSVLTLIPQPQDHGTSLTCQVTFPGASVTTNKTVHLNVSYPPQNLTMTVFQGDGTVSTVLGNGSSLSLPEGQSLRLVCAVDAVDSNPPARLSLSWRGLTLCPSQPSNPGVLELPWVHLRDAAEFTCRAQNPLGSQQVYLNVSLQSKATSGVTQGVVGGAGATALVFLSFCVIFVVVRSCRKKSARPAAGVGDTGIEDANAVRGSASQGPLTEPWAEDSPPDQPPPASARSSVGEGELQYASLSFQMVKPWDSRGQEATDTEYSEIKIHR

Trypanosoma cruzi = test: Trypanosoma cruzi phosphomannomutase and mannose-1-phosphate guanylyltransferase assay; format: functional; settings: 10 µM
[5] = biological target: T2, Arginase-2, mitochondrial (Homo sapiens) (UniProt P78540); test: in vitro enzyme assay to detect the production of urea directly proportional to the activity of Arginase II; format: functional; settings: 33.3 µM; further: in the data most compounds retested in dose-response had high values
T2 sequence (whole entry): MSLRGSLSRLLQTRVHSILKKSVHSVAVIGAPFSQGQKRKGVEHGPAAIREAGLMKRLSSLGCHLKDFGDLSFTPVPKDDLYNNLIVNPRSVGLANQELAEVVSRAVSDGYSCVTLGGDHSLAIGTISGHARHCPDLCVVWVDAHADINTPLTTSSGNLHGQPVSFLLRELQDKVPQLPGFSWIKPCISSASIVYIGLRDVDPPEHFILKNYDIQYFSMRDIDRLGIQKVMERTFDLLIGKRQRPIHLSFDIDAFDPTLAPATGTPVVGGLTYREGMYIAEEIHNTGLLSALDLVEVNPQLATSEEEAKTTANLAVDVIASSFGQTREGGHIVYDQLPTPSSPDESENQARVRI

[6] = biological target: T3, Proteasome subunit beta (Trypanosoma cruzi) (UniProt O96673); test: Trypanosoma cruzi proteasome chymotrypsin-like activity (TcProtChymo) assay.; further: in the data most compounds retested in dose-response had high values; format: functional; settings: 9.37 µM
T3 sequence (whole entry): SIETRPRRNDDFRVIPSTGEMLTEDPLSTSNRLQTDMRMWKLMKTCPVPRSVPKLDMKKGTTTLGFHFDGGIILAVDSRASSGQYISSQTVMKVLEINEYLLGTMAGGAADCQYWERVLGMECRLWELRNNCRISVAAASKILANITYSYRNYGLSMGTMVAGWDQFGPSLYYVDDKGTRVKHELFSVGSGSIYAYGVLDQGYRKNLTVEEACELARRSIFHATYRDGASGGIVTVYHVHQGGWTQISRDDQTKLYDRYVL

Homo sapiens = species on record: Homo sapiens; test: To identify inhibition of the IFN signalling (Jak-Stat) pathway via expression of an eGFP reporter gene under the control of an IFN-stimulated response element (ISRE) containing MxA promoter.; format: functional; settings: 30 µM
[7] = biological target: T4, Tyrosyl-tRNA synthetase, putative (Trypanosoma cruzi (strain CL Brener)) (UniProt Q4DSP6); test: Trypanosoma cruzi tyrosyl tRNA synthetase (TcYRS) _High Tyrosine SOP; format: functional; settings: 30 µM; further: in the data most compounds retested in dose-response had high values
T4 sequence (whole entry): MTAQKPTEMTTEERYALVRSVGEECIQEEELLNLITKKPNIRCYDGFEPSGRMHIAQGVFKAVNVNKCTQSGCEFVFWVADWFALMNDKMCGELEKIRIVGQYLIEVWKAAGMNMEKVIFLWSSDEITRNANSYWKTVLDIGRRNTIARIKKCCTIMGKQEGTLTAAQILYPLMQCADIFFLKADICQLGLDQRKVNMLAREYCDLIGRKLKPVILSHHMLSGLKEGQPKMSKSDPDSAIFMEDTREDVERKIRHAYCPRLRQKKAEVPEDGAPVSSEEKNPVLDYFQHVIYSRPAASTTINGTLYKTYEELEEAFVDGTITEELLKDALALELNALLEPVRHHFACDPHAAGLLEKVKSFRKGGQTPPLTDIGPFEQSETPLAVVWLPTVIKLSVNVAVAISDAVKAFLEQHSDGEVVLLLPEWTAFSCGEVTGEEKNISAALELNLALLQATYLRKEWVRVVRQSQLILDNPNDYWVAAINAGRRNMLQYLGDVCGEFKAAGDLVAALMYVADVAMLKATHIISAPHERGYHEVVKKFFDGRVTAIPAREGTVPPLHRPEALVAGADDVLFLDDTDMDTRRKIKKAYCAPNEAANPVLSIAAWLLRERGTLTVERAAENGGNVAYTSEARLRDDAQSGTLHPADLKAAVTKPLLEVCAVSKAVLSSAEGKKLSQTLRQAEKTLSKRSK

[8] = biological target: T4, Tyrosyl-tRNA synthetase, putative (Trypanosoma cruzi (strain CL Brener)); test: Trypanosoma cruzi tyrosyl tRNA synthetase (TcYRS) SOP; format: functional; settings: 30 µM
[9] = biological target: Chromo domain-containing protein 1 (Saccharomyces cerevisiae (strain ATCC 204508 / S288c) (Baker's yeast)) (UniProt P32657); test: ScCHD-1 Enzyme Inhibition Assay; format: functional; settings: 30 µM; further: in the data most compounds retested in dose-response had high values
Chain of Chromo domain-containing protein 1 (Saccharomyces cerevisiae (strain ATCC 204508 / S288c) (Baker's yeast)) (P32657 whole entry, the tested form may be a part): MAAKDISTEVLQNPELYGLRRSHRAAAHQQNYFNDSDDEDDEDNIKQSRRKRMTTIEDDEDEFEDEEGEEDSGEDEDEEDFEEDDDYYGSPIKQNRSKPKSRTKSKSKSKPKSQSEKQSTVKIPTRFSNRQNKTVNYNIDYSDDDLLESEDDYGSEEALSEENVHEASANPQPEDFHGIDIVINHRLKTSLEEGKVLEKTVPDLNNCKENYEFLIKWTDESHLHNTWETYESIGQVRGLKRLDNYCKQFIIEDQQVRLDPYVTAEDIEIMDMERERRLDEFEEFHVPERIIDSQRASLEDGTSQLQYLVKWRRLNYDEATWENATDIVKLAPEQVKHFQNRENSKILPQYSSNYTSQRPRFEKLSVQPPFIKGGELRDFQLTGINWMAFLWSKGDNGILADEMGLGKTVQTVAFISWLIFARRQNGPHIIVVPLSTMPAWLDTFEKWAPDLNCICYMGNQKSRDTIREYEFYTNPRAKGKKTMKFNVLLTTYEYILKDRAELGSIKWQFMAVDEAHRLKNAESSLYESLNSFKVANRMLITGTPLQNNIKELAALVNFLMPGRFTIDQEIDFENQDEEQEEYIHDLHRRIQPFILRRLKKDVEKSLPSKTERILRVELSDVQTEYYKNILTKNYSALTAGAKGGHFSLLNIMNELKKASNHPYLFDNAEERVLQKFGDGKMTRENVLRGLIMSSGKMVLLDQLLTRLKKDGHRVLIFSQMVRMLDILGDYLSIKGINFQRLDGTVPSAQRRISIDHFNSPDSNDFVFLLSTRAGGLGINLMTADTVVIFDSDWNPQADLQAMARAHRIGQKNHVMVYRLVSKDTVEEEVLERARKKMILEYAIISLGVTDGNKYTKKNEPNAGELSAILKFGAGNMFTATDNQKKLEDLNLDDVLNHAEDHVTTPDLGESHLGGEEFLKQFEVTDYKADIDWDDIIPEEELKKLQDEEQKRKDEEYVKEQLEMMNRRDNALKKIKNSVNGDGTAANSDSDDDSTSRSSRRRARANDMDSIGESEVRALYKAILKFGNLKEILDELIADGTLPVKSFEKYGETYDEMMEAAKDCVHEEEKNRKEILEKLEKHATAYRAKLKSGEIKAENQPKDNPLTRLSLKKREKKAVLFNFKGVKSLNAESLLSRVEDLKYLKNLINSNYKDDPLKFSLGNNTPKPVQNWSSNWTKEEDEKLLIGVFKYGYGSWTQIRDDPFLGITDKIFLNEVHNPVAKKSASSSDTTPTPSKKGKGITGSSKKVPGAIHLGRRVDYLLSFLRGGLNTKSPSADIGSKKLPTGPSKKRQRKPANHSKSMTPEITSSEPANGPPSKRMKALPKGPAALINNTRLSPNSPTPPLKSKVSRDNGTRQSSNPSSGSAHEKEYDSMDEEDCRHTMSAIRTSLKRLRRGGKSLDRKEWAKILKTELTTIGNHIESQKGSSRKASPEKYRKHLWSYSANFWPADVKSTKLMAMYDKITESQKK

Chain of Protein translocase subunit SecA (Escherichia coli (strain K12)) (P10408 whole entry): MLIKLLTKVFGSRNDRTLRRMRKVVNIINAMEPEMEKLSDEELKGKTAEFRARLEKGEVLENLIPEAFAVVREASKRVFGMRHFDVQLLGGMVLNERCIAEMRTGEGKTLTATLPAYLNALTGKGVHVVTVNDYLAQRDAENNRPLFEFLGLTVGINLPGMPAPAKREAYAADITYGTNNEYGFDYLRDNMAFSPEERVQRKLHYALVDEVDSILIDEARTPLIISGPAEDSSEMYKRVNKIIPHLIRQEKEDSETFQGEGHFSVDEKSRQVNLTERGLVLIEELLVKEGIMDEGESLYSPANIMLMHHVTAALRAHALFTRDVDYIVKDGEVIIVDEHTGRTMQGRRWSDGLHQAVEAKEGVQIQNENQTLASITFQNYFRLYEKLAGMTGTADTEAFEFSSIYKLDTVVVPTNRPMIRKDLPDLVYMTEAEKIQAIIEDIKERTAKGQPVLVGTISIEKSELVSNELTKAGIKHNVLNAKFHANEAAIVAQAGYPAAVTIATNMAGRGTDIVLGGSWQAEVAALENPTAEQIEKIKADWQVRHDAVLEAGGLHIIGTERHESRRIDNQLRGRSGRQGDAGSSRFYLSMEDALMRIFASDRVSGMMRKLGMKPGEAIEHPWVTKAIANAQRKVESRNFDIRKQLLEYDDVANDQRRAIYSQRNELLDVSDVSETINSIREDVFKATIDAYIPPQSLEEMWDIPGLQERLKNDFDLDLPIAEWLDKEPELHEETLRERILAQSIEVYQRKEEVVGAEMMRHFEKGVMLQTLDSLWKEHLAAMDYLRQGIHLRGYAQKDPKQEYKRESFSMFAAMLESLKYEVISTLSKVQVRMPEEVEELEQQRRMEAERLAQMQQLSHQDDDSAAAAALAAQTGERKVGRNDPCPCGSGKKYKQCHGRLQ

SMILES	Percent Effect [1]	Percent Effect [2]	Percent Effect [3]	Percent Effect [4]	Percent Effect (Trypanosoma cruzi)	Percent Effect [5]	Percent Effect [6]	Percent Effect (Homo sapiens)	Percent Effect [7]	Percent Effect [8]	Percent Effect [9]
COc1ccccc1CN(C)c1nccc(-c2cn(C)nc2C)n1	-1.09%	5.33%	2.11%	8.22%	4.58%	24%	16%	34.9%	6.01%	16.1%	-5.41%
CC(=O)N1CCCN(C(=O)c2ccn(-c3cccc(Cl)c3)n2)CC1	-2.55%	15.6%	-0.208%	-4.72%	-4.31%	-1.42%	12.8%	10.3%	5.83%	14.6%	-6%
NS(=O)(=O)Cc1ccc(CNC(=O)NCC2CCOC2)cc1 (configuration not stated)	-1.97%	7.79%	5.79%	-1.36%	1.86%	3.58%	5.09%	-5.41%	2.86%	18.8%	-8.13%
CC1CN(C(=O)NCCCn2cncn2)CCO1 (configuration not stated)	-2.77%	7.89%	1.46%	3.56%	-2.82%	5.75%	2.84%	-1.05%	5.39%	7.32%	-1.67%
Cc1ccc(CNC(=O)Cn2ncc3c2c(C)nn3C)cc1	0.175%	4%	4.44%	1.31%	-6.68%	-16.4%	10.2%	6.77%	3.17%	7.69%	-8.77%
NC(=O)C1CCN(C(=O)Cn2nc(-c3ccccc3)oc2=O)C1 (configuration not stated)	-4.97%	7.79%	1.04%	8.76%	2.46%	-13.8%	8.82%	-30.7%	2.15%	13.6%	-0.676%
CC(C)n1ncc2c1NC(=O)CC21C(=O)Nc2c(Cl)cc(Cl)cc21 (configuration not stated)	-1.94%	6.67%	3.17%	6.18%	-0.197%	-9.33%	1.29%	13.3%	2.12%	10.3%	-4.48%
Cc1ncc(CNC2CCCN(Cc3noc(C4CC4)n3)C2)s1 (configuration not stated)	-0.948%	10.5%	2.18%	8.33%	3.01%	2.3%	10.2%	8.96%	7.35%	19.5%	-8.72%
COCCC(=O)N1CCC(c2noc3nc(C)cc(C(F)(F)F)c23)CC1	-0.633%	6.76%	7.83%	4.3%	-6.13%	-2.55%	13.1%	8.05%	2.15%	6.49%	9.94%
O=C(CCc1nc2cccnc2[nH]1)Nc1cccnc1	-3.23%	22.7%	-1.32%	1.96%	3.14%	-2.29%	14.1%	-1.85%	2.12%	20.5%	-7.05%
Cn1cc(CN2CC[C@H]3C[C@H](c4nc(C5CC5)cs4)O[C@@H]3C2)cn1	-0.2%	18.2%	-0.28%	13.1%	6.59%	-9.65%	10.8%	12.1%	4.3%	16.1%	-1.85%
COCc1cccc(NC(C)C(=O)N(C)Cc2cccc(F)c2)c1 (configuration not stated)	-7.47%	-2.7%	-1.66%	-7.46%	-3.23%	-0.744%	6.44%	-12.8%	1.07%	1.24%	-5.78%
c1coc(-c2nnc(CN3CCOC(Cn4cccn4)C3)o2)c1 (configuration not stated)	-5.27%	7.59%	-2.15%	1.36%	6.89%	0.76%	11.6%	8.37%	5.42%	13.9%	-6.49%
COc1cccc(CC(=O)N2CCc3ncnc(NC(C)C)c3CC2)c1	-5.16%	-18.9%	0.899%	-4.76%	-3.42%	-0.319%	7.38%	12.2%	3.24%	7.69%	0.23%
Cc1nc(-c2ccc(Cl)s2)sc1C(=O)NCCS(N)(=O)=O	-5.36%	10.8%	20%	14.1%	-1.95%	2.4%	9.34%	6.3%	5.94%	13.4%	0.478%
Cc1ccc(C(=O)N2CCN(C(=O)Nc3ccccn3)CC2)o1	-7.04%	-2.6%	9.04%	-0.542%	-5.58%	2.32%	9.13%	11%	0%	-4.71%	-16.4%
COc1ccc(NC(=O)CNc2ccc(Br)cc2F)cc1	-3.43%	5.26%	9.89%	2.32%	-0.487%	0%	17.7%	39.2%	-14.9%	-13%	-4.78%
CC(=O)N(C)CC(=O)Nc1cccc(N2CCN(CC3CC3)CC2)c1	-6.27%	5.41%	-9.55%	0.217%	-1.86%	-13.2%	1.46%	4.97%	3.23%	11.1%	0.0532%
CNC(=O)c1cc2c(nc1NCC1CC1)CCN(S(=O)(=O)C1CC1)CC2	-0.616%	18.2%	3.29%	-14.9%	-2.86%	8.39%	9.75%	33.1%	-1.06%	11.5%	-8.62%
COc1cc(CCC(C)O)c(OC)c2c1OCO2 (configuration not stated)	-5.08%	-1.33%	-4.24%	-3.72%	-4.13%	-6.51%	11.5%	-0.862%	-1.06%	0%	-6.82%
COc1cc(C)c(C(C)NC(=O)Nc2nnc(C)s2)cc1OC (configuration not stated)	-4.05%	5.41%	-4.62%	14.6%	7.72%	1.24%	7.64%	11.2%	2.15%	11.1%	-3.99%
CCc1cnc(CN(C)C2CCN(CCc3ccccn3)C2)o1 (configuration not stated)	3.36%	9.72%	-16%	1.45%	-3.21%	3.97%	25.6%	0.763%	10.5%	5.13%	107%
